The source made the active and inactive calls. The calls were made as follows: active = hit-call score of the fitted dose curve at least 0.9, where 1 is the maximum; inactive = score below 0.9.

As usually defined, the AC50 is the concentration at which the activity in the assay is half-maximal.

Sequence of Cytochrome P450 3A4 (Homo sapiens) (P08684 whole entry, looked up): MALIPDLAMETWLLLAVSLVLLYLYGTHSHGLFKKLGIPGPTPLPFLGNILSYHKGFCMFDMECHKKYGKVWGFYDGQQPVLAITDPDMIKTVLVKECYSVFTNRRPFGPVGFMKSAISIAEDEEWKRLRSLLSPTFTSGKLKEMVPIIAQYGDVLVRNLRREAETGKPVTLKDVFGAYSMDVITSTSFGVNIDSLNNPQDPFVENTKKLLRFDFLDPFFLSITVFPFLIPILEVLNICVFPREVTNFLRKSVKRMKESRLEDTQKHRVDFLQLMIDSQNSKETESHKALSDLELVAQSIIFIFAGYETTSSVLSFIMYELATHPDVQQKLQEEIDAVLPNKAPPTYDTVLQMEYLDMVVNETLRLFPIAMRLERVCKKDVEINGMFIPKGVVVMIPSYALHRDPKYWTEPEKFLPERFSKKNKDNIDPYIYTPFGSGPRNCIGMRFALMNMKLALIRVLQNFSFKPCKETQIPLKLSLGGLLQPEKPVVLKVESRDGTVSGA

Read-out in the assay: Cytochrome P450 3A4 (Homo sapiens) (UniProt P08684)
In words: LTEA_HepaRG_CYP3A4: Life Technologies and Expression Analysis (LTEA) Assay for CYP3A4 using HepaRG (AID 2283487). To be noted: mRNA level, 48 h; actives raise or lower the signal. The procedure:
LTEA_HepaRG is a cell based, multiplexed-readout assay that uses HepaRG, a human liver cell line, with measurements taken at 48 hours after chemical dosing on a 96-well plate.LTEA_HepaRG_CYP3A4 is one of 102 assay component(s) measured in the LTEA HepaRG cell culture assay. It is a marker of NR mediated metabolism.Data from the assay component LTEA_HepaRG_CYP3A4 was analyzed into 1 endpoint. This assay endpoint, LTEA_HepaRG_CYP3A4, was analyzed with bidirectional fitting relative to DMSO as the negative control and baseline of activity. Using a type of inducible reporter, measures of mRNA induction for gain or loss-of-signal activity can be used to understand regulation of transcription factor activity. To generalize the intended target to other relatable targets, this assay endpoint is annotated to the cyp intended target family, where the subfamily is xenobiotic metabolism.
A total of 1060 chemcials from the ToxCast library were tested in eight-point concentration-response experiments. Cell culture and cytotoxicity assays were conducted at Thermo Fisher Scientific's Custom Services facility (Madison, WI). A single lot of human HepaRG cells (Thermo Fisher Scientific, Frederick, MD) was used for the cell culture experiments. 96-well format collagen type I coated plates of human HepaRG cells were prepared using established methods. Briefly, cryopreserved HepaRG cells were thawed, plated at a density of approximately 100,000 cells/well in HepaRG Thaw, Plate, and General Purpose media (HPRG770, Thermo Fisher Scientific), and incubated for 48 hours. 0.5% DMSO was selected as vehicle control to balance the requisite need of DMSO in HepaRG cultures to maintain differentiation (for example, baseline metabolism, proportions of hepatocytes vs. cholangiocytes), while enabling further hepatic receptor pathway activation (for example, PXR and CAR) in response to chemical exposure. 48 hours after plating, the culture medium was replaced with HepaRG Serum-Free Incudtion Media. Cells were exposed to each test chemical in duplicate and maintained in CO2 incubators for another 48 hours. Chemical plates were thawed to room temperature and 200x concentrations of treatment groups were prepared. 8-point conentration-reponse curves were made with the highest exposure at 100 uM, followed by half-log dilutions, all in 0.5% DMSO. Each test plate contained variouse controls, induction positive controls (1mM phenobarbital), cytotoxicity positive controls ([…] aflatoxin B1), vehicle controls (0.5% DMSO), and total lysis controls (0.5% DMSO). Cell morphology images were taken using an Essen IncuCyte FLR automated microscope, with six 96-well plates imaged in about 24 minutes. Images were captured and exported and JPEG files. Spent culture media was transfered to black-well plates for the LDH assay, and remaining media was sorted at -80 C for later use. Cells were treated with RLT buffer and frozen until shipped for gene expression analysis. Total RNA was isolated from the cell suspension in 75 uL of Buffer RLT (Qiagen, Germantown, MD 20874) by Quintiles/Expression Analysis (Durham, NC) using a custom isolation procedure. Total RNA from each plate well was transferred to a preamplification plate. Fluidigm's 96.96 Dynamic ArrayTM (Fluidigm, Amsterdam, the Netherlands) technology was used for gene expression analyses by quantitative reverse transcription polymerase chain reaction (qRT-PCR, performed by Quintiles/Expression Analysis, Durham, NC)89. Standard TaqManTM Assays (Applied Biosystems/ThermoFisher Scientific, Foster City, CA) were used to assess the expression of 93 genes selected based on their selectivity and sensitivity to important hepatic receptors known to be modulated by environmental chemicals; importance in human hepatocyte functionality; and hepatotoxicity. […]
For `COc1ccccc1N`, the result was inactive.
Same read-out and setting: the entry for `Clc1cccc(Cl)c1` is “inactive”; for `N#Cc1cccnc1` it is “inactive”; for `CN(C)C(=S)S` it is “inactive”.
Regarding `CC(C)(C)c1ccccc1O`, the AC50 was 12.6 µM (active).
On to `CC(C)O.CC(C)O.OCCN(CCO)CCO.OCCN(CCO)CCO.[Ti]`, for which the result was inactive.
On the same count and under the same terms, the entry for `OCCN(CCO)CCO` is “inactive”; for `O=C(N[C@H]1CN2CCC1CC2)c1ccc2c(c1)OCCO2` it is “inactive”; for `Clc1cccc(Cl)c1Cl` it is “inactive”.
As to `CCCCCCCCCCCCc1cccc(S(=O)(=O)O)c1`, the AC50 is 18.9 µM (active).
As to `Cc1cc(C)cc(C)c1`, the call was inactive.
For the molecule `O=C(O)C1(c2ccc3c(c2)OC[C@H](Cc2ccc(-c4ccccc4)cc2)[C@H]3O)CCCC1`, the AC50 was 4.6 µM (active).
For the molecule `Oc1cc(Cl)c(Cl)cc1Cl`, the molecule was called inactive.

For the origin of these results see PubChem BioAssay (EPA / NIEHS).
